ELG1 genotoxic: inducers of genotoxicity in HEK293T ELG1-luciferase cells. actives 1.3% (n = 330,000). HEK293T ELG1-luciferase reporter, luminescence, 16 h. Potency, µM (highest dose often 46 µM), for inactives: at the top dose activity change, positive = activation, actives largely listed as activators; further: % of control where 0% means no effect; nearly all actives have a fitted effect of over 60% in size
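DMSO vehicle served as control against compound-treated ELG1-luciferase HEK293T cells; exposure lasted 16 hr at 37 °C and 5% CO2, followed by ONE-Glo luminescence detection after 30 min.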
Rab9 promoter act: Rab9 promoter activation | Huh7 Rab9 promoter-luciferase reporter, luminescence, 24 h | Potency, µM (series often up to 9.22 µM), for inactives: top-dose activation, negative = inhibition, usual class: activators | actives 2.8% (n = 320,000) | AID 485297; further: % of control where 0% means no effect; nearly all actives have a fitted effect of over 60% in size
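Luciferase signal after 10 min detection reagent at ambient indicates Rab9 promoter upregulation; stably transfected Huh7 cells were treated 24 h with compound in DMSO at 37 °C, 5% CO2.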
SMN2 splice up: enhancers of SMN2 splice variant expression; Potency, µM (titrated, usually from 46.1 µM), without a hit: at the top dose activity change, positive = activation, hits mostly activators; AID 1458; actives 2.8% (n = 210,000); HEK293 SMN2-luciferase splicing reporter, luminescence, 30-36 h; further: % of control where 0% means no effect; nearly all actives have a fitted effect of over 55% in size
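HEK293 cells carry an SMN2 […]–luciferase reporter in which exon 7 inclusion puts luciferase in frame. Cells were plated 10-12 h before compound addition, then incubated 30-36 h at 37C. ONE-Glo luminescence was read; sodium butyrate at 4.5 mM final served as control.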
FLuc counter: counter-screen for miR-21 project: firefly luciferase inhibitors or activators; P08659; purified FLuc, Km substrates, luminescence inhibition; Potency, µM (top dose mostly 57.5 µM), for the others: at the top dose activity change, negative = inhibition, hits mostly inhibitors; actives 6.9% (n = 360,000); AID 588342;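 further: plate controls were vehicle for no effect and reference inhibitor for full effect; nearly all actives have a fitted effect of over 55% in size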
Target sequence (P08659 whole entry, looked up): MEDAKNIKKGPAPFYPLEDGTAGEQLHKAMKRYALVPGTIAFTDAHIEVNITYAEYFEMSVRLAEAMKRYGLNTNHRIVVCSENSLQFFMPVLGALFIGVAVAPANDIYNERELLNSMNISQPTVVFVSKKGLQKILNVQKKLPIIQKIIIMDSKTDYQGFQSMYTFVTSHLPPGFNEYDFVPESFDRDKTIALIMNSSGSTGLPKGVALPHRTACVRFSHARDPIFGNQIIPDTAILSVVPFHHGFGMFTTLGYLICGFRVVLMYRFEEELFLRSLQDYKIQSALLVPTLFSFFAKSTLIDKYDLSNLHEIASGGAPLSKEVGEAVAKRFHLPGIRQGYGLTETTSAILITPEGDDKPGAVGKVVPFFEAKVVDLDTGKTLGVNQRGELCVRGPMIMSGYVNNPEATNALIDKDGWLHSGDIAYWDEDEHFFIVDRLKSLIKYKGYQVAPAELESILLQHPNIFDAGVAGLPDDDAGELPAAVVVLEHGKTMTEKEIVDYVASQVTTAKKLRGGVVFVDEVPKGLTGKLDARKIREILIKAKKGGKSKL
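Biochemical qHTS of compounds, final roughly 60 µM downward over six points, against 10 nM purified firefly luciferase using Km concentrations of substrates (10 uM D-luciferin, 10 uM ATP) in Tris acetate pH 7.5 buffer; luminescence output.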
NPC1 promoter act: activates the NPC1 promoter. Huh7 NPC1 promoter luciferase reporter, 24 h. Potency, µM (titrated, usually from 9.22 µM), inactives show at the highest dose activation, actives largely listed as activators. actives 2.4% (n = 320,000); further: % of control where 0% means no effect; nearly all actives have a fitted effect of over 60% in size
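Luminescence from an NPC1 promoter-driven luciferase reporter in stably transfected Huh7 cells was measured after 24 h compound treatment at 37 °C, followed by 10 min ambient incubation with luciferase detection reagent.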
* marks the source's active call; other numbers are inactive results; ? = inconclusive; . = not tested or not shown; [ ] = another dose, or the depositor's remark. Hits are enriched below; roughly 7.4% of the tested compounds scored in any of these assays. The call rests on the fitted dose curve; in most records, active means well fitted curve in the direction sought with a large enough effect; inconclusive means small, poorly fitted or top-dose-only effect, or another doubt; inactive means no such curve, though single readings can be large; an effect the other way counts as inactive or inconclusive. Potency means the concentration at half of the fitted maximal effect.

SMILES	ELG1 genotoxic	Rab9 promoter act	SMN2 splice up	FLuc counter	NPC1 promoter act
COc1cccc(-n2ccn(CC(=O)Nc3ccccc3F)c(=O)c2=O)c1	.	.	.	5.6%	.
NC(=O)c1ccc(NC(=O)CSc2nnc(-c3ccc4c(c3)OCO4)o2)cc1	5.7%	19.7%	.	-1.9%	10.5%
O=C(/C=C/c1cn(-c2ccccc2)nc1-c1cccnc1)c1ccco1	-13.9%	-7.9%	-37.0%	9.53µM*	-5.3%
COc1ccc(N2C(=O)c3ccccc3NC23CCCCC3)cc1	?	2.51µM*	12.6µM*	10.7µM*	2.82µM*
CCc1ccccc1NC(=O)c1ccc(-n2c(C)ccc2C)cc1	14.7%	-1.6%	10.9%	-17.4%	9.5%
COc1ccc(OCC(O)COc2ccc(C(=O)O)cc2)cc1 (stereo not given)	2.7%	-2.7%	10.0%	15.1µM*	3.4%
N[C@H](C(=O)O)c1ccc(C(=O)O)cc1	.	.	-10.8%	.	.
COc1ccccc1NC(=O)NC1CCCCCCC1	-3.3%	1.7%	.	13.5µM*	-1.8%
CC1CCCC(C)N1C(=O)c1cc(-c2ccc(Cl)c(Cl)c2)on1 (stereo not given)	12.9%	?	26.9%	12µM*	?
O=C(O)c1ccc(N/N=C/c2cn(Cc3ccc(F)cc3)c3ccccc23)cc1	11.6µM*	2.82µM*	.	8.49µM*	2µM*
COc1cc2c(cc1OC)C(c1c[nH]c3ccccc13)NCC2 (stereo not given)	.	.	-8.5%	.	.
CCc1nnc(NC(=O)C2Cc3ccccc3CN2S(=O)(=O)CC)s1 (stereo not given)	-8.9%	-4.2%	5.0%	-4.2%	-2.5%
CCC(=O)Nc1ccc2oc(-c3ccccc3Br)nc2c1	?	2µM*	10µM*	3.01µM*	1.78µM*
COC(=O)[C@@]1(Cc2ccc(OC)cc2)[C@H]2c3cc(C(=O)N(C)C)n(Cc4ccc(Cl)c(C(F)(F)F)c4)c3C[C@H]2CN1C(=O)c1ccccc1	.	.	-35.2%	.	.
COc1cccc(N2CCN(C(=O)Cn3ncc4c3-c3ccccc3OC4)CC2)c1	.	.	-1.4%	3.6%	.
O=C(CSc1nc2c([nH]c3ccccc32)c(=O)n1-c1ccc(Cl)cc1)NCc1ccccc1	.	.	.	-0.5%	.
c1ccc(Nc2nnc(-c3cccc4ccccc34)o2)cc1	?	?	.	2.13µM*	-5.0%
O=C(CSc1ccccc1)Nc1nccs1	6.7%	?	16.9%	-16.0%	13.7%
Cc1ccc2[nH]c3c(N4CCOCC4)ncnc3c2c1	5.5%	2.6%	-42.1%	16.9µM*	1.0%
Cc1cc(C)cc(NC(=O)Nc2ccc(-n3ccc(C(F)(F)F)n3)cc2)c1	-10.1%	1.8%	.	-11.3%	?
COC(=O)c1c(C)[nH]c(C(=O)CSc2ccc(Cl)cc2)c1C	?	2.51µM*	11.2µM*	4.78µM*	3.98µM*
Oc1ccc(/C=N/Nc2ccc(C(F)(F)F)cn2)c(O)c1	?	12.4%	.	12µM*	-20.9%
COCCn1c(=O)c(-c2cccs2)nc2cnc(OCc3ccccc3)nc21	.	.	14.5%	.	.
O=C(CSc1nc2c([nH]c3ccccc32)c(=O)n1-c1ccc(F)cc1)NC1CCCCC1	.	.	.	-4.3%	.
S=C(NCCc1ccccc1)NC1CCCCCC1	8.2µM*	3.16µM*	12.6µM*	10.7µM*	2.51µM*
SMILES	ELG1 genotoxic	Rab9 promoter act	SMN2 splice up	FLuc counter	NPC1 promoter act
Cc1cccc(CN2C(=O)c3ccccc3Sc3ccc(C(=O)NC4CCCCC4)cc32)c1	.	.	.	-2.6%	.
Nc1ccc2nc(SCc3ccccc3F)sc2c1	?	?	.	1.69µM*	25.9%
CC(/C=C1\SC(=S)N(NC(=O)c2ccc(O)cc2)C1=O)=C\c1ccccc1	-0.6%	2.6%	?	?	7.2%
O=C1OC(c2cccs2)=N/C1=C/c1ccc(-c2cccc(C(=O)O)c2)o1	?	-3.0%	5.8%	23.9µM*	2.6%
C/C(N)=C(/C#N)C(=O)CSc1ccccc1F	?	3.55µM*	?	?	?
C/C(=N\Nc1nccnc1Cl)c1c(F)c(F)c(F)c(F)c1F	1.0%	5.4%	-0.9%	0.3%	0.4%
O=C(N/N=C\c1ccco1)Nc1cccc(Cl)c1	?	2.51µM*	10µM*	19µM*	3.16µM*
Cc1nc(N)nc(N/N=C/c2ccccc2)n1	11.9%	2.3%	.	-17.0%	10.2%
CC(C)OC(=O)c1cccc(NC(=O)c2ccccc2)c1	13.7%	?	?	13.5µM*	?
O=C(Nc1ccc(Cl)cc1Cl)c1n[nH]c(Cn2cncn2)n1	?	16.9%	18.3%	4.26µM*	15.6%
COc1ccccc1NC(=S)NC1CCCCCC1	-3.4%	-0.2%	.	?	-1.2%
Cc1ccc2oc(C(=O)Nc3nnc(C)s3)c(C)c2c1	5.8µM*	1.41µM*	15.8µM*	1.69µM*	3.16µM*
CC(=O)Nc1ccc(S(=O)(=O)Nc2nc3ccc(C)cc3s2)cc1	4.2%	-1.5%	-1.2%	-1.7%	-4.3%
COc1ccc(NC(=O)O/N=C/c2ccc(Br)cc2)cc1	3.4%	-0.2%	.	26.9µM*	9.6%
O=C(Nc1ccc2c(c1)OCO2)c1ccc2c(c1)OCO2	?	0.562µM*	5.01µM*	2.13µM*	0.794µM*
Nc1nnc(SCc2ccc(F)cc2Cl)s1	2.8%	16.6%	28.7%	-25.5%	10.4%
COc1ccc(CNc2ncnc3c2[nH]c2ccccc23)cc1	-8.5%	-16.7%	.	?	-5.1%
COc1ccc(OC)c(CNC(=O)NCc2noc3ccc(C)cc23)c1	.	.	.	-0.2%	.
COC(=O)C(C)N1C(=O)S/C(=C/c2cc(C)n(-c3ccccn3)c2C)C1=O (stereo not given)	2.59µM*	0.891µM*	-41.9%	3.01µM*	1.58µM*
Cc1cc(CN(C)C(=O)c2ccc3nc(Cc4ccccc4F)oc3c2)on1	-3.1%	3.16µM*	.	?	2.82µM*
Cc1occc1C(=O)Nc1cccc2ccccc12	5.8µM*	1.58µM*	3.16µM*	2.69µM*	2µM*
CCn1nnnc1SCC(=O)Nc1ccc2c(c1)OCCO2	?	?	11.2µM*	15.1µM*	2.82µM*
C/C(CC(=O)Nc1ccc(N(C)C)cc1)=N\NC(=O)c1ccc([N+](=O)[O-])cc1Cl	-2.5%	10.6%	9.1%	-2.2%	-3.8%
CCCOc1cccc(C(=O)Nc2cc(-c3ccccc3)no2)c1	.	.	14.1µM*	6.01µM*	.
COc1ccc(C(=O)/C=C2\NCC3c4ccccc4CCN3C2=O)cc1 (stereo not given)	0.1%	?	9.0%	6.01µM*	22.6%
O=C(NCCO)c1ccc2nc(-c3ccco3)c(-c3ccco3)nc2c1	-9.1%	17.8%	1.8%	15.1µM*	1.0%

Bioassay records from PubChem.
